PubChem BioAssay (NCI)
About 83,000 compounds went through this panel and 20% of them were active in at least one assay; those are over-represented in the sample as a whole.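 96-well plates, one dose, 48 hours. Percent growth reported; active if below 10.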 Values without a mark were called inactive. Activity calls are given as the source filed them.

Each compound was assayed on LOX IMVI melanoma (assay: NCI-60 one-dose screen, 48 h (100 = growth as untreated, 0 = no growth, -100 = all killed)). Details: 10 µM unless noted.

Row | Structure (SMILES) | growth
1 | CCCCC1COc2cccc3c(SCC(=O)N(C)c4cccc(Cl)c4)cc[n+]1c23 (stereo not drawn) | 102%
2 | COc1ccc(-c2c(N)n[nH]c2-c2ccccc2O)cc1OC | 96.6%
3 | CCOC(=O)c1sc(-c2ccc(OS(=O)(=O)c3ccc(C(C)(C)C)cc3)c(C=O)c2)nc1C | 43.3%
4 | Cc1nc(Nc2ccc(NC(=S)Nc3ccccc3)cc2)nc2nc(Nc3ccc(S(=O)(=O)O)cc3)[nH]c(=O)c12 | 109%
5 | COc1ccc(/C=C2\COc3ccc(O)cc3C2=O)c(OC)c1 | 45.4%
6 | COc1ccc(/C(C)=C(\c2ccc(Cl)cc2)c2ccc(OCCCN(C)C)cc2)cc1F | -74.1% (active)
7 | Cc1nc(Nc2ccc(NC(=S)Nc3ccccc3)cc2)c2ccccc2n1 | 97.9%
8 | C=C1C(=O)O[C@H]2[C@H]1CC/C(COC(=O)/C=C\C(=O)NCc1ccc(Cn3c(=O)sn(-c4ccc(OC)cc4)c3=O)cc1)=C\CC[C@@]1(C)O[C@@H]21 | -88.6% (active)
9 | CN(C)CCn1cc(-c2ccc3c(Nc4ccc(CC(=O)Nc5cccc(F)c5)cc4)ncnc3c2)cn1 | -50.2% [30 µM] (active)
10 | COc1ccc(/C(C)=C(\c2ccc(Cl)cc2)c2ccc(OCCN3CCCC3)cc2)cc1F | -88.3% (active)
11 | Cc1nc(Nc2ccc(S(=O)(=O)Nc3cc(C)on3)cc2)c2ccccc2n1 | 102%
12 | COc1ccc(OC)c(/C=C2\COc3ccc(O)cc3C2=O)c1 | 51.3%
13 | CCN(CC)CCOc1ccc(/C(=C(\C)c2ccc(F)c(OC)c2)c2ccc(Cl)cc2)cc1 | -94.1% (active)
14 | O[C@H]1CO[C@H]2[C@@H]1OC[C@@H]2Oc1ccc(Nc2ccnc(Nc3ccc(O[C@H]4CO[C@H]5[C@@H]4OC[C@@H]5O)c(Cl)c3)n2)cc1Cl | -8.35% (active)
15 | CC(=O)Nc1ccc(-c2cc3c(NCc4ccc(F)cc4)ncnc3s2)cc1 | 82.4%
16 | C/C(Cc1ccc(Cl)cc1)=C(/c1ccc(Cl)cc1)c1ccc(OCCN(C)C)cc1 | -88% (active)
17 | C=C1C(=O)O[C@H]2[C@H]1CC/C(COC(=O)/C=C\C(=O)NCc1ccc(Cn3c(=O)sn(CCCC)c3=O)cc1)=C\CC[C@@]1(C)O[C@@H]21 | -83.5% (active)
18 | Cc1nc(Nc2cccc(NC(=O)Nc3ccc(Cl)cc3)c2)c2ccccc2n1 | 88.7%
19 | COc1ccc(/C=C2\COc3ccc(O)c(O)c3C2=O)c(OC)c1 | 30.7%

Row | Structure (SMILES) | growth
20 | CCN(CC)CCOc1ccc(/C(=C(\C)c2ccc(OC)c(F)c2)c2ccc(Cl)cc2)cc1 | 1.85% (active)
21 | C=C1C(=O)O[C@H]2[C@H]1CC/C(COC(=O)/C=C\C(=O)NCc1ccc(Cn3c(=O)sn(-c4ccc(C#N)cc4)c3=O)cc1)=C\CC[C@@]1(C)O[C@@H]21 | -86.8% (active)
22 | CN(C)CCN1C(=O)c2cccc3c(-c4ccc(-c5nc6c7ccccc7c7ccccc7c6[nH]5)cc4)ccc(c23)C1=O | 58%
23 | c1ccc([P+](CCCc2n(Cc3ccc4ccccc4c3)c3ccccc3[n+]2Cc2ccc3ccccc3c2)(c2ccccc2)c2ccccc2)cc1 | 13.8%
24 | CCCCS(=O)(=O)Oc1ccc(-c2nc(C)c(C(=O)OCC)s2)cc1C=O | 28.3%
25 | CCCCN(Cc1ccc(C(=O)NO)cc1)C(=O)Nc1ccc(OCCCCCCCCCn2cc(CCCCC(=O)N[C@H](C(=O)N3C[C@H](O)C[C@H]3C(=O)NCc3ccc(-c4scnc4C)cc3)C(C)(C)C)nn2)cc1 | 23.2%
26 | COc1ccc(/C(C)=C(\c2ccc(Cl)cc2)c2ccc(OCCN3CCCCCC3)cc2)cc1F | -47% (active)
27 | C=C1C(=O)O[C@H]2[C@H]1CC/C(COC(=O)/C=C\C(=O)NCc1ccc(Cn3c(=O)sn(-c4ccc(Cl)cc4)c3=O)cc1)=C\CC[C@@]1(C)O[C@@H]21 | -84.9% (active)
28 | O[C@H]1CO[C@H]2[C@@H]1OC[C@@H]2Oc1ccc(Nc2nc(Nc3ccc(F)c(Cl)c3)ncc2F)cc1Cl | 103%
29 | O=C(CCc1nc(-c2cccc(Cl)c2)no1)Nc1ccccn1 | 97.3%
30 | COc1ccc(Cn2cnc3cc(C(=O)Nc4cccc5ccccc45)ccc32)c(OC)c1 | 12.1% [30 µM]
31 | Cc1nc(Nc2ccc(N)cc2)c2ccccc2n1 | 90.7%
32 | COc1cccc(/C=C2\COc3ccc(O)cc3C2=O)c1OC | -19.7% (active)
33 | CC(C)c1ccc(NC(=O)Cc2ccc(Nc3ncnc4cc(-c5cnn(CCN(C)C)c5)ccc34)cc2)cc1 | -65.1% [30 µM] (active)
34 | O=C1c2cccc3c(-c4ccc(-c5nc6c7ccccc7c7ccccc7c6[nH]5)cc4)ccc(c23)C(=O)N1CCN1CCNCC1 | -55.8% (active)
35 | O=C1/C(=C/c2ccc([N+](=O)[O-])cc2)COc2ccc(O)c(O)c21 | -75.5% (active)
36 | Cn1ccnc1C(=O)/C=C/c1ccc(C(=O)Nc2ccc(S(F)(F)(F)(F)F)cc2)cc1 | -79.5% (active)
37 | COc1ccc(OC)c(C(=O)Nc2cccc(-c3cc(=O)c4ccccc4o3)c2)c1 | 97.4%
38 | C=C1C(=O)O[C@H]2[C@H]1CC/C(COC(=O)/C=C\C(=O)NCc1ccc(Cn3c(=O)sn(CCCI)c3=O)cc1)=C\CC[C@@]1(C)O[C@@H]21 | -83.2% (active)
